In PubChem BioAssay (Tox21):
Records with an inconclusive call do not appear. Entries that show only a call come without a potency. A number with no mark means an inactive call. The source made the active and inactive calls. Calls follow the shape of the full dose curve.

Target: D(2) dopamine receptor (Homo sapiens) (UniProt P14416)
Assay: Dopamine D2 receptor (DRD2) small molecule agonists, cell-based qHTS assay (AID 1963594); also: nearly all actives have a fitted effect of over 35% in size
Settings: HEK293-DRD2 cAMP HTRF, agonist mode, 30 min; series mostly up to 92.4 µM; activation: at the top concentration
Text: National Center for Advancing Translational Sciences [NCATS]
Division of Preclinical Innovation [DPI]
U.S. Environmental Protection Agency [EPA]
National Institutes of Environmental Health Sciences [NIEHS]
National Toxicology Program [NTP]
U.S. Food and Drug Administration [FDA]
DRD2 is the D2 subtype of the dopamine receptor, which is coupled to Gi subtype of G protein-coupled receptor. This G protein-coupled receptor inhibits adenylyl cyclase activity. The DRD2-HEK293 cell line stably expressing D2 dopamine receptor can be used for screening agonists and antagonists of interactions between D2 and its ligands. The Hek293-DRD2 cAMP assay is based on HTRF technology. It measures changes of cAMP accumulation in response to Gi coupled GPCR activation or inhibition.
Tox21 Assay Protocol Summary:
DRD2-Hek293 cells were dispensed at 600 cells/3uL/well in 1536-well white plates using a Multidrop Dispenser. After the assay plates were incubated at a 37 C/5% CO2 incubator for 24 h, 1 uL of Ro20-1724 at final concentration of 0.1 mM was transferred to the assay plate by a Flying Reagent Dispenser. Following Ro20-1724 addition, 23 nL of compound dissolved in DMSO, positive controls or DMSO only was added to the assay plates via Wako pintool station. The assay plates were incubated at room temperature for 10 min. Next, 1 uL of NKH477 at 200nM was added into the plates. After the assay plates were incubated at room temperature for an additional 30 min, 2.5 ul/well of cAMP-d2 and 2.5 ul/well of anti-cAMP-cryptate were added respectively into the assay plates using a Flying Reagent Dispenser. The plates were incubated at room temperature for 1 h. The fluorescence intensity in the plates was measured at 340 nm excitation and 665 & 620 nm emission by an Envision plate reader.

Sequence of D(2) dopamine receptor (Homo sapiens) (P14416 whole entry, looked up): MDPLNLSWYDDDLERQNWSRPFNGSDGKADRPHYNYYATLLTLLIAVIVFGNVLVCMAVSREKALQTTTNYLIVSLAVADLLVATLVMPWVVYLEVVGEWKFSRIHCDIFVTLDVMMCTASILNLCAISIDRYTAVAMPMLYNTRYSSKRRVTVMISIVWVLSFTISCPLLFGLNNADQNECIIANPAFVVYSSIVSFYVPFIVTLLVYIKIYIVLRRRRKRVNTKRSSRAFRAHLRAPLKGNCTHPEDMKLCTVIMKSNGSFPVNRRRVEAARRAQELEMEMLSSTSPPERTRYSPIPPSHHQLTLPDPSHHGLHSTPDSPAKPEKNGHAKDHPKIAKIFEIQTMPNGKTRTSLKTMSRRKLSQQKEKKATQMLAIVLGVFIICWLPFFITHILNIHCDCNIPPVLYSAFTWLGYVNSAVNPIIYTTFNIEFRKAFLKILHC

Compound	Potency	activation [%]
O=C(O)c1ccc(O)cc1	inactive	–
C=CC(C)(C)C	inactive	–
CCCCC/C(C=O)=C\c1ccccc1	inactive	–
Nc1c2c(nc3ccccc13)CCCC2	inactive	–
C=C(C)C(=O)OCCCCCCCCCCCC	inactive	–
O=C(Oc1ccccc1)c1ccccc1O	inactive	–
NC(N)=NC(N)=NCCc1ccccc1	inactive	–
CC1Cc2ccccc2N1NC(=O)c1ccc(Cl)c(S(N)(=O)=O)c1 (stereo not given)	inactive	–
CCOCCOCCO	–	5.73
CN(C)C=O	inactive	–
CCCCCCCCCCN	inactive	–
Cc1ccc(C(C)C)c(O)c1	inactive	–
CC(=O)Nc1ccc2c(c1)Cc1cc(NC(C)=O)ccc1-2	inactive	–
NCCCCCCN	inactive	–
CC(C)[N+](C)(CCOC(=O)C1c2ccccc2Oc2ccccc21)C(C)C	inactive	–
CCCCCCCCCCCCCC(=O)OC(C)C	inactive	–
Cc1ccc(S(=O)(=O)NCl)cc1	inactive	–
C=C(C)C1CC=C(C)CC1 (stereo not given)	inactive	–
COc1ccc(C)cc1N	inactive	–
CCc1ccc(O)cc1	inactive	–

Compound	Potency	activation [%]
CCCCCCC(C)O (stereo not given)	inactive	–
C=C(C)C(=O)Nc1ccc(Cl)c(Cl)c1	inactive	–
CC(=O)O[C@]1(C(C)=O)CC[C@H]2[C@@H]3C[C@H](C)C4=CC(=O)CC[C@]4(C)[C@H]3CC[C@@]21C	inactive	–
CC/C(=C(\c1ccccc1)c1ccc(OCCN(C)C)cc1)c1ccccc1	inactive	–
CC(C)=CCC/C(C)=C/C=O	inactive	–
COc1ccc(Cl)cc1C(=O)NCCc1ccc(S(=O)(=O)NC(=O)NC2CCCCC2)cc1	inactive	–
CC(O)CO (stereo not given)	inactive	–
CC(=O)OCCOC(C)=O	inactive	–
OCCCc1ccccc1	inactive	–
Cc1nnc(NS(=O)(=O)c2ccc(N)cc2)s1	inactive	–
C/C=C(C)/C=C/C=C(C)C	inactive	–
CC[C@H](C)C(=O)O[C@H]1C[C@@H](C)C=C2C=C[C@H](C)[C@H](CC[C@@H]3C[C@@H](O)CC(=O)O3)[C@H]21	inactive	–
CN(C)C	inactive	–
CCN(CCN)c1cccc(C)c1	inactive	–
CCNc1cccc(C)c1	–	0.283
CCCCC/C=C\C/C=C\CCCCCCCC(=O)OC	inactive	–
CCCCC(C=O)CC (stereo not given)	inactive	–
O=S(=O)(O)c1ccc2cc(O)ccc2c1	inactive	–
CCCCOC(=O)c1ccc(N)cc1	inactive	–
CC(C)c1ccc(C(C)C)cc1	inactive	–
